# Cav3 T inh: human Cav3.2 channel inhibition, primary screen | O95180 | Cav3.2-expressing cells, Fluo-4 calcium fluorescence FDSS; stronger effect = lower value | 100,000 tested, 4% active | B-score at 10 µM;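 active means single-dose well whose peak fluorescence ratio is a statistical outlier from its plate by either plate-standardised score or position-corrected B-score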
# Mac1 fbg inh: CD11b/CD18-fibrinogen binding inhibition; P05107+P11215; K562 CD11b/CD18 adhesion to fibrinogen, ATPlite luminescence; Mn2+ added to activate the integrin; 93,000 tested, 0.54% active; inhibition, % at 10 µM;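 active means primary inhibition of 50% or more at 10 µM, then 40% or more on retest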
# CD11b adhes enh: increases human CD11b/CD18 adhesion to fibrinogen; P05107+P11215; activation, % at 10 µM; K562 CD11b/CD18 adhesion to fibrinogen, ATPlite luminescence; 93,000 tested, 0.07% active;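 active means 10 µM primary screen giving 50% or more activity, confirmed by 40% or more on retest at that dose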
# Ecoli WT expand: blocks growth of wild type E. coli BW25113 | OD600 absorbance | growth inhibition, % at 100 µM | 98,000 tested, 0.15% active | AID 710;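 active means growth inhibition above about 50% at one test dose, limit read from the data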;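 further: growth measured after 20 h incubation at 37 °C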
# Numbers stand for hits; . = inactive; / = no result shown. The entries come from a sample that favours hits as a whole.
SMILES,Cav3 T inh,Mac1 fbg inh,CD11b adhes enh,Ecoli WT expand
Cn1cccc1Cc1nnc(SCC(=O)Nc2ccc(Cl)cc2)n1-c1ccc(F)cc1,-9.77,.,.,.
Brc1ccc(-c2nc(N/N=C/c3cccnc3)c3ccccc3n2)cc1,.,101.2,.,.
O=C1Nc2cc(Cl)ccc2Nc2cscc21,.,/,/,/
CC(C)(C)C(=O)c1sc2nc(-c3cccs3)cc(C(F)(F)F)c2c1N,-8.3,.,.,.
CCOC(=O)c1oc2ccccc2c1CN1CCN(c2ccccc2)CC1,-4.77,.,.,.
N#C/C(=C(/O)C(Cl)c1ccccc1)c1nc2ccccc2s1 (centres undefined),-5.31,.,.,.
Cc1ccc(Cn2c(Cc3ccccc3)nc3ccccc32)cc1,-5.03,.,.,.
N#Cc1ccc(C(=O)Nc2ccc(N3CCN(C(=O)c4ccco4)CC3)cc2)c(F)c1,.,/,/,.
Clc1ccc(-c2nnnn2-c2ccc(Cl)c(Cl)c2)cc1Cl,.,.,.,.
Cc1ccc(C(=O)C(OC(=O)CNC(=O)c2ccc(Cl)cc2)c2ccccc2)cc1 (centres undefined),-7.1,.,.,.
CCn1c(CSc2nc3ccccc3s2)nnc1SCC(=O)c1ccc(Cl)cc1,-4.2,.,.,.
Cc1csc(SCC(=O)Nc2nc(-c3ccccc3)cs2)n1,-6,.,.,.
CC(C)c1ccc(C(=O)CC2(O)C(=O)N(CN3CCOCC3)c3ccccc32)cc1 (centres undefined),-5.81,.,.,.
O=C(Nc1ccc(Cl)cc1)[C@@H]1[C@@H]2C(=O)N(c3ccc4ccccc4c3)C(=O)[C@@H]2[C@H]2C=CC=NN21,-8.6,.,.,.
Cn1cccc1Cc1nnc(SCC(=O)Nc2ccccc2)n1-c1ccc(F)cc1,-7.74,.,.,.
CCCc1ccc(OCc2ccc(C(=O)N3CCN(c4ccccn4)CC3)o2)c(OC)c1,-4.9,.,.,.
CCOc1ccc(NC(=O)C(C)Oc2ccccc2C(=O)Nc2cccc(Cl)c2Cl)cc1 (centres undefined),.,.,.,.
O=C(CSc1nnc(Cc2ccccc2)n1Cc1ccco1)NC12CC3CC(CC(C3)C1)C2,-3.2,.,.,.
Cc1cc(=O)oc2ccc(OCC(=O)N(Cc3ccc(F)cc3)Cc3ccco3)cc12,-5.1,.,.,.
Cc1sc2ncnc(Sc3ccccc3C(=O)Nc3ccccc3Cl)c2c1C,/,.,.,/
CCSc1c(-c2ccccc2)nc2c(C)cccc2c1C(=O)O,.,.,.,.
C(=C\c1ccccc1)/CSc1nnc(-c2ccccc2)n1Cc1ccco1,-5.8,.,.,.
COc1ccc(CNC(=O)C(c2cccs2)N(Cc2ccco2)C(=O)Cc2cccs2)cc1 (centres undefined),-7.2,/,/,/
Cc1cc(C)cc(NC(=S)NCc2ccc3c(c2)OCO3)c1,-4.84,/,/,/
COc1ccc(-c2ccncc2)cc1OC,.,/,/,/
SMILES,Cav3 T inh,Mac1 fbg inh,CD11b adhes enh,Ecoli WT expand
CC(OC(=O)C1CCN(S(=O)(=O)c2ccc(Cl)cc2)CC1)C(=O)N1CCc2ccccc21 (centres undefined),-4.7,.,.,.
Cc1nnc(SCC(=O)Nc2nsc(-c3ccc(C(C)(C)C)cc3)n2)s1,-7.6,.,.,.
O=C1N(CC(=O)N2CCc3ccccc32)CCN1Cc1ccc(Cl)cc1,-4.5,.,.,.
O=C(NCCC1=CCCCC1)C(c1ccccc1)c1ccccc1,.,.,.,.
Cn1c(SCc2cnc(-c3ccccc3)s2)nnc1C1COc2ccccc2O1 (centres undefined),-4.9,.,.,.
O=C(Cn1cnc2c(nnn2Cc2ccccc2)c1=O)N1CCN(c2ccccc2)CC1,.,.,.,.
Cc1nn(C(C)(C)C)c(OC(=O)c2ccc3c(c2)OCO3)c1Sc1ccccc1,-4.9,.,.,.
O=S(=O)(c1ccccc1)c1cnn(-c2ccccc2)c1-c1ccc(F)cc1,-5.83,.,.,.
COc1ccccc1-c1nnc(SCC(=O)Nc2nc(-c3ccccc3)cs2)n1C,-6.6,.,.,.
CC(Sc1nncn1C)C(=O)Nc1ccc(Cl)cn1 (centres undefined),/,.,.,/
O=C(CN1CCN(c2ccccc2)CC1)Nc1ccc(OCc2ccccc2)cc1,.,.,.,.
CN1CCN(c2c(F)cc3c(=O)c(C(=O)O)cn4c3c2SCC4)CC1,/,/,/,100
Cc1cnc(NC(=O)CSc2nc3ccccc3s2)s1,-4.6,.,.,.
Cc1cc(C(=O)CN2C(=O)c3ccccc3C2=O)c(C)n1Cc1cccs1,.,/,/,/
Cc1nn(-c2ccccc2)c(C)c1C(=O)OCC(=O)c1c(N)n(CC(C)C)c(=O)n(C)c1=O,-3.8,65,.,.
O=C(CSCc1cnn(-c2ccccc2)c1-n1cccc1)NCc1ccc2c(c1)OCO2,-7.7,/,/,.
CCCN1C(=O)/C(=C/c2ccc(N3CCCC3)c(C)c2)NC1=S,-7.1,/,/,.
CCOC(=O)c1c(NC(=O)COc2ncnc3ccccc23)sc(C)c1CC,/,.,.,/
CCc1ccc(NC(=O)c2ccc(C3SCC(=O)N3CCc3ccccc3)cc2)cc1 (centres undefined),/,.,.,.
CCO[C@H]1OC(C(N)=O)=C[C@@H](C)[C@@H]1CCCO,.,/,/,/
COc1cc(-c2c(C#N)c(N)nc3c2c(C)nn3-c2ccc(C)c(C)c2)cc(OC)c1OC,-4.8,.,.,.
CCCC(CCC)C(=O)Nc1c[nH]c(=O)[nH]c1=O,.,.,.,.
O=C(CCn1c(=O)c2ccccc2n(CC(=O)NC2CCCC2)c1=O)NCc1ccco1,.,.,.,.
CCNC(=S)NNC(=O)c1csc2c1CCCC2,.,.,.,.
CC(C)=C1C2CCC1C1C(=O)N(NC(=O)COc3ccc(Cl)c(C)c3)C(=O)C21 (centres undefined),-5.3,.,.,.
SMILES,Cav3 T inh,Mac1 fbg inh,CD11b adhes enh,Ecoli WT expand
C=CCNC(=O)/C(C#N)=C/c1cn(-c2ccccc2)nc1-c1cccs1,/,.,.,/
CCOC(=O)c1c(C)n(C)c2ccc(OCC(O)CN3CCC(C)CC3)cc12 (centres undefined),-5.29,.,.,.
COc1ccccc1-c1cc(C(=O)N/N=C/c2cccs2)c2ccccc2n1,/,.,.,.
Cc1ccc(C(=O)Nc2ccc3c(c2)OCO3)cc1S(=O)(=O)N1CCCC1,.,/,/,.
CC(C)NC(=O)NC(=O)COC(=O)c1ccc(F)cc1F,/,.,.,/
O=C(Nc1cc(Cl)ccc1Cl)c1ccc(OC(=O)c2ccco2)cc1,.,.,.,.
O=C(Nc1cccc(-c2nnn(CC(=O)N3CCc4ccccc4C3)n2)c1)C1CCC1,-4.4,.,.,.

# Bioassay records: PubChem, several laboratories
